One test relates to EPHA4. The following applies: n = 1.
For a further test, the system named is EPHA5. As to conditions: concentration: 1 μM, replicates: in singlicate; n = 1.
In a further test the test system is EPHA6. The following applies: n = 1.
A further test relates to EPHA7. As to conditions: n = 1.
The subject of another test is EPHA8. As to conditions: n = 1.
For a further test, the system named is EPHB1. The following applies: n = 1.
The next test has as its system EPHB2. The following applies: concentration: 1 μM, replicates: in singlicate; n = 1.
For another test, the system named is EPHB3. The following applies: n = 1.
In another test the test system is EPHB4. The following applies: n = 1.
For a further test, the system named is EPHB6. As to conditions: n = 1.
The test system of another test is ERBB2. The following applies: n = 1.
Another test deals with ERBB3. As to conditions: concentration: 1 μM, replicates: in singlicate; n = 1.
The test system of a further test is ERBB4. As to conditions: n = 1.
The next test concerns T1, ERK1.
T1 construct: gene MAPK3
The following applies: concentration: 1 μM, replicates: in singlicate; n = 1.

The test system of the next test is T2, ERK2.
T2 construct: gene MAPK1
The following applies: concentration: 1 μM, replicates: in singlicate; n = 1.

The test system of the next test is T3, ERK3.
T3 construct: gene MAPK6
The following applies: n = 1.

The subject of the next test is T4, ERK4.
T4 construct: gene MAPK4
As to conditions: n = 1.

The test system of another test is T5, ERK5.
T5 construct: gene MAPK7
As to conditions: concentration: 1 μM, replicates: in singlicate; n = 1.

In the next test the test system is T6, ERK8.
T6 construct: gene MAPK15
The following applies: concentration: 1 μM, replicates: in singlicate; n = 1.

The next test deals with ERN1. As to conditions: n = 1.
Setting [1] is: concentration: 1 μM, replicates: in singlicate.
Where [2] appears, read: concentration: 1 μM,replicates: in singlicate, 1 µM.

Experimental findings from article PMC5540273 (PLoS ONE, 2017) are described below.

Several values for one entry are separate records, joined by “and”; a condition that tells them apart may be missing. Equal entries are not always repeated. Where two headings read alike, the source gives them in different places.
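Note: KINOMEscan kinase panel screen.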

As for `Cc1ccc(NC(=O)Nc2cc(C(C)(C)C)nn2-c2ccccc2)cc1` [GSK1014915], the “%Inh” value with EPHA4 (setting [1]) amounted to 24%; in the test on EPHA5 it was 0%; in the test with EPHA6 (setting [1]), 28%; with EPHA7 (setting [1]) it was 9%; with EPHA8 (setting [1]) it was 25%; in the test with EPHB1 (setting [1]), 14%. The “%Inh” value with EPHB2 was 0%; with EPHB3 (setting [1]), 20%; in the test with EPHB4 (setting [1]), 12%; in the test on EPHB6 (setting [1]) it was 19%; with ERBB2 (setting [1]), 36%; in the test with ERBB3, 10%. In addition, the “%Inh” value came out at 0% in the test with ERBB4 (setting [1]); 0% in the test on ERK1; 0% in the test with ERK2; 7% with ERK3 (setting [1]); 26% with ERK4 (setting [1]); 0% with ERK5. For the same compound, the “%Inh” value in the test with ERK8 is on record as 52%; with ERN1 (setting [1]), 0%.

With `Cc1csc(-c2nc(Nc3ccncc3)c3ccccc3n2)n1` [GW869640], the “%Inh” value is 8% in the test on EPHA4 (setting [1]); 13% in the test on EPHA5; 6% with EPHA6 (setting [1]); 6% with EPHA7 (setting [1]); 5% in the test on EPHA8 (setting [1]); 7% in the test with EPHB1 (setting [1]). The “%Inh” value in the test with EPHB2 was determined as 0%; with EPHB3 (setting [1]), 9%; in the test on EPHB4 (setting [1]), 0%; in the test with EPHB6 (setting [1]), 28%; in the test on ERBB2 (setting [1]), 36%; in the test on ERBB3, 40%. Further, the “%Inh” value with ERBB4 (setting [1]) turned out to be 0%; in the test on ERK1, 13%; in the test on ERK2, 17%; with ERK3 (setting [1]), 4%; in the test on ERK4 (setting [1]) it was 0%; in the test on ERK5, 0%. For the same compound, the “%Inh” value was found to be 32% in the test with ERK8 and 27% with ERN1 (setting [1]).

On to `CC(C)(C)c1ccc(C(=O)Nc2cn3cc(Cl)ccc3n2)cc1`, for which the “%Inh” value in the test on EPHA4 (setting [1]), with EPHA5, with EPHA6 (setting [1]), in the test on EPHA7 (setting [1]), in the test with EPHA8 (setting [1]) and with EPHB1 (setting [1]) was 0% each time. For the same compound, the “%Inh” value stood at 0% with EPHB2; 0% in the test on EPHB3 (setting [1]); 0% with EPHB4 (setting [1]); 8% with EPHB6 (setting [1]); 14% with ERBB2 (setting [1]); 0% in the test with ERBB3. Also, the “%Inh” value with ERBB4 (setting [1]), with ERK1, in the test on ERK2, in the test with ERK3 (setting [1]), in the test with ERK4 (setting [1]) and in the test with ERK5 was 0% throughout. For the same compound, the “%Inh” value with ERK8 and in the test on ERN1 (setting [1]) was 0% each time.

With `CSc1nn2c(=O)cc(N3CCOCC3)nc2n1Cc1cccc(C(F)(F)F)c1C` [GSK2363608], the “%Inh” value with EPHA4 (setting [2]) is 2% and 23%; in the test on EPHA5, 0%; with EPHA6 (setting [2]), 0% and 12%; in the test on EPHA7 (setting [2]) it was 8% and 6%; in the test on EPHA8 (setting [2]), 0% and 18%; in the test on EPHB1 (setting [2]), 0% and 9%. The “%Inh” value in the test with EPHB2 was 0%; in the test with EPHB3 (setting [2]), 3% and 28%; in the test on EPHB4 (setting [2]), 13% and 17%; in the test with EPHB6 (setting [2]), 29% and 12%; in the test on ERBB2 (setting [2]), 0% and 10%; in the test with ERBB3, 0%. For the same compound, the “%Inh” value in the test on ERBB4 (setting [2]) is 28% and 37%; in the test on ERK1 it was 0%; with ERK2 it was 0%; in the test on ERK3 (setting [2]), 7% and 0%; in the test with ERK4 (setting [2]), 54% and 22%; with ERK5 it was 0%. Besides, the “%Inh” value with ERK8 was 0%; in the test on ERN1 (setting [2]) it was 3% and 1%.

As for `COC(=O)c1c(-c2ccccc2)c2cc(C(=O)O)ccc2c(=O)n1Cc1ccccc1`, the “%Inh” value turned out to be 0% in the test with EPHA4 (setting [1]); 0% with EPHA5; 0% in the test on EPHA6 (setting [1]); 0% in the test on EPHA7 (setting [1]); 0% with EPHA8 (setting [1]); 6% in the test on EPHB1 (setting [1]). Also, the “%Inh” value in the test on EPHB2 came out at 12%; in the test on EPHB3 (setting [1]) it was 0%; in the test with EPHB4 (setting [1]), 0%; in the test with EPHB6 (setting [1]), 0%; in the test with ERBB2 (setting [1]), 0%; with ERBB3, 0%. Moreover, the “%Inh” value with ERBB4 (setting [1]) is recorded as 2%; in the test on ERK1, 0%; in the test with ERK2, 16%; with ERK3 (setting [1]) it was 0%; in the test with ERK4 (setting [1]), 0%; in the test with ERK5 it was 0%. For the same compound, the “%Inh” value in the test with ERK8 and with ERN1 (setting [1]) was 0% each time.

Turning to `O=C(Nc1n[nH]c2nc(-c3nccs3)c(Br)cc12)C1CC1` [SB-742251], the “%Inh” value amounted to 24% in the test with EPHA4 (setting [1]); 1% in the test on EPHA5; 32% in the test with EPHA6 (setting [1]); 18% in the test on EPHA7 (setting [1]); 35% in the test on EPHA8 (setting [1]); 0% in the test with EPHB1 (setting [1]). In addition, the “%Inh” value with EPHB2 is given as 15%; in the test on EPHB3 (setting [1]), 29%; in the test on EPHB4 (setting [1]), 17%; in the test on EPHB6 (setting [1]), 59%; with ERBB2 (setting [1]), 2%; in the test on ERBB3 it was 19%. For the same compound, the “%Inh” value in the test with ERBB4 (setting [1]) stood at 0%; in the test on ERK1 it was 0%; in the test on ERK2, 11%; in the test on ERK3 (setting [1]) it was 14%; in the test on ERK4 (setting [1]), 16%; in the test with ERK5, 0%. Besides, the entries for the “%Inh” value in the test on ERK8 and in the test with ERN1 (setting [1]) were 84% and 0%, respectively.

As for `Cc1cccc(-c2nc(Nc3ccc4[nH]ncc4c3)c3ccccc3n2)n1` [GW857175], the “%Inh” value with EPHA4 (setting [1]) was found to be 0%; in the test with EPHA5, 0%; in the test with EPHA6 (setting [1]) it was 0%; with EPHA7 (setting [1]), 0%; in the test with EPHA8 (setting [1]), 0%; in the test on EPHB1 (setting [1]), 11%. In addition, the “%Inh” value is given as 0% with EPHB2; 0% in the test with EPHB3 (setting [1]); 0% in the test with EPHB4 (setting [1]); 43% in the test on EPHB6 (setting [1]); 0% with ERBB2 (setting [1]); 18% in the test on ERBB3. Besides, the “%Inh” value with ERBB4 (setting [1]) is reported as 0%; with ERK1, 0%; with ERK2 it was 4%; in the test on ERK3 (setting [1]), 0%; with ERK4 (setting [1]), 9%; with ERK5 it was 3%. For the same compound, the “%Inh” value in the test with ERK8 was 21%; in the test with ERN1 (setting [1]), 35%.

Regarding `Cn1ccc2ncnc(Oc3ccc(NC(=O)Nc4ccccc4)cc3)c21`, the “%Inh” value was determined as 0% in the test with EPHA4 (setting [1]); 0% with EPHA5; 18% with EPHA6 (setting [1]); 0% with EPHA7 (setting [1]); 0% in the test with EPHA8 (setting [1]); 0% with EPHB1 (setting [1]). Moreover, the “%Inh” value was found to be 1% with EPHB2; 22% in the test on EPHB3 (setting [1]); 6% in the test with EPHB4 (setting [1]); 35% in the test with EPHB6 (setting [1]); 14% in the test with ERBB2 (setting [1]); 10% with ERBB3. Further, the “%Inh” value in the test on ERBB4 (setting [1]) is on record as 0%; in the test with ERK1, 0%; with ERK2, 0%; with ERK3 (setting [1]), 0%; with ERK4 (setting [1]), 12%; with ERK5, 9%. For the same compound, the entries for the “%Inh” value with ERK8 and in the test on ERN1 (setting [1]) were 0% and 2%, respectively.
